{"source": "PubChem BioAssay (NCATS)", "note": "Results filed as inconclusive are left out. Activity calls are given as the source filed them. The call rests on the fitted dose curve; in most records, active means well fitted curve in the direction sought with a large enough effect; inconclusive means small, poorly fitted or top-dose-only effect, or another doubt; inactive means no such curve, though single readings can be large or run the other way.", "data": [{"assay": "KB-3-1 P-gp reporter qHTS against the NCATS DSHEA and TCM libraries (AID 1919975)", "conditions": "KB-3-1 parental cells, CellTiter-Glo luminescence viability, 72 h; series mostly up to 26.1 µM", "method_in_brief": "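Parental KB-3-1 cells, 500 cells/well, in DMEM with 10% FBS, exposed 72 h at 37 C to compounds in concentration-response. Viability read by CellTiter-Glo luminescence after 30 min at room temperature.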", "values": [{"molecule": "O=C(/C=C/c1ccc(O)c(O)c1)OC1[C@H](O)CC(O)(C(=O)O)C[C@@H]1O", "note": "(stereo partly specified)", "outcome": "inactive"}, {"molecule": "COc1ccccc1/C=C/C=O", "outcome": "inactive"}, {"molecule": "CCCCCCCCCCCC(=O)O", "outcome": "inactive"}, {"molecule": "C=C(C)[C@H]1CC=C(CO)CC1", "outcome": "inactive"}, {"molecule": "CCCCCCCC/C=C/CCCCCCCC(=O)O", "outcome": "inactive"}, {"molecule": "CC1=C2[C@H]([C@@H](C)CC[C@@H]2/C=C(\\C)C(=O)O)[C@@H](O)C1", "outcome": "inactive"}, {"molecule": "O=c1cc(-c2ccc(O)c(O)c2)oc2cc(O[C@@H]3O[C@@H](CO)[C@@H](O)[C@@H](O)[C@H]3O)cc(O)c12", "outcome": "inactive"}, {"molecule": "Cc1ccc(O)c(O)c1", "outcome": "inactive"}, {"molecule": "CCCCCCCCC/C=C/C(=O)CCc1ccc(O)c(OC)c1", "outcome": "inactive"}, {"molecule": "CCCCCCCC/C=C/CCCCCCCCCC(=O)O", "outcome": "inactive"}, {"molecule": "CCCCCC/C=C/CCCCCCCCCC(=O)O", "outcome": "inactive"}]}]}
